PubChem BioAssay AID624405 (Broad Institute, 2012)
The campaign covered roughly 1,900 compounds. About 250 (13%) were called active. Another 4% or so got no clear call; they are omitted. A selection follows. Results with a measured potency or affinity are listed apart. Unmarked numbers belong to inactive results.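 How the source made its calls: active means fitted curve reaches 40% rescue activity at or below the top valid dose, in every test run; inconclusive means test runs disagree, some active and some inactive; inactive means every run misses the threshold or moves the wrong way.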

assay: suppressors of statin myotoxicity in myotubes, dose response, cell-based, C2C12 myotubes, ATP luminescence, cherry pick (AID 624405); conditions: C2C12 myotubes + simvastatin, 48 h, scaled: DMSO wells 0, geranylgeraniol wells 100; series mostly up to 19.5 µM; rescue activity (ATP increase): at the top concentration;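 further: myotubes are challenged with simvastatin at 10 µM to lower ATP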

| SMILES | rescue activity (ATP increase) |
| --- | --- |
| COc1ccc(N=C2S/C(=C\c3cc(C)n(C)c3C)C(=O)N2CC(C)C)cc1 | -33.1% |
| COc1ccc(NC(=O)Nc2ccc3c(c2)C(=O)N([C@H](C)CO)C[C@H](C)[C@H](CN(C)Cc2ccc(C(F)(F)F)cc2)OCCCC[C@H](C)O3)cc1 | -42.8% |
| C[C@@H]1CN([C@H](C)CO)C(=O)Cc2cc(NC(=O)CCC(F)(F)F)ccc2O[C@H]1CN(C)Cc1ccc(Oc2ccccc2)cc1 | 17.4% [at 21 µM] |
| CN(C)S(=O)(=O)c1ccc(C(=O)NCCOc2ccc(F)cc2)cc1 | -10.8% |
| COc1ccc(S(=O)(=O)Nc2ccc3c(c2)C(=O)N([C@H](C)CO)C[C@H](C)[C@H](CN(C)S(=O)(=O)c2cccs2)OCCCC[C@H](C)O3)cc1 | 5.74% |
| C[C@@H]1CCCCO[C@@H](CN(C)S(C)(=O)=O)[C@H](C)CN([C@@H](C)CO)C(=O)c2cc(NS(=O)(=O)c3ccc(F)cc3)ccc2O1 | 16.5% |
| Cc1oc(C(=O)O)cc1COc1cccc2cccnc12 | -12.5% |
| c1ccc2c(c1)CCN(Cc1nnnn1Cc1ccc3c(c1)OCO3)C2 | -2.57% |
| Cc1ccc(C(O)CN2C3=NCCN3c3ccccc32)cc1 (stereo unspecified) | 2.99% |
| C[C@@H]1CN([C@H](C)CO)C(=O)Cc2cc(NC(=O)Nc3cccc4ccccc34)ccc2O[C@@H]1CN(C)S(=O)(=O)c1cccs1 | 9.53% |
| C[C@H](CO)N1C[C@H](C)[C@@H](CN(C)C(=O)Nc2ccc(F)cc2)Oc2ccc(NC(=O)Cc3cn(C)c4ccccc34)cc2CC1=O | 4.12% [at 10 µM] |
| Cc1ccc(S(=O)(=O)Nc2ccc3c(c2)CC(=O)N([C@@H](C)CO)C[C@@H](C)[C@H](CN(C)S(=O)(=O)c2ccc(C)cc2)O3)cc1 | 22.9% |
| C[C@@H]1CN([C@@H](C)CO)C(=O)Cc2cc(NC(=O)Nc3cccc4ccccc34)ccc2O[C@@H]1CN(C)S(=O)(=O)c1ccc(Cl)cc1 | 8.86% |
| COc1ccc(S(=O)(=O)Nc2ccc3c(c2)CC(=O)N([C@H](C)CO)C[C@H](C)[C@@H](CN(C)S(=O)(=O)c2ccc(C)cc2)O3)cc1 | 16.2% |
| C[C@H]1CN([C@@H](C)CO)C(=O)c2cc(NS(=O)(=O)c3ccc(F)cc3)ccc2O[C@@H]1CN(C)S(=O)(=O)c1ccc(F)cc1 | 12% [at 21 µM] |
| Cc1ccc(S(=O)(=O)N(C)C[C@@H]2Oc3ccc(NS(=O)(=O)c4ccc(F)cc4)cc3C(=O)N([C@H](C)CO)C[C@@H]2C)cc1 | 21.7% [at 21 µM] |
| Cc1ccc(S(=O)(=O)Nc2ccc3c(c2)CC(=O)N([C@H](C)CO)C[C@H](C)[C@H](CN(C)S(=O)(=O)c2ccc(C)cc2)O3)cc1 | 19.9% |
| O=C(O)c1nn(-c2ccccc2)nc1-c1nn(-c2ccccc2)nc1C(=O)O | 8.4% |
| O=S(=O)(NN=C1CCCCC1)c1ccccc1 | 2.86% |
| CC1(C)NC(=O)N(CC(O)Cn2nnc3ccccc32)C1=O (stereo unspecified) | 16.7% |
| C[C@H](CO)N1C[C@H](C)[C@@H](CN(C)C(=O)C2CCC2)Oc2ncc(C#Cc3cccc(F)c3)cc2C1=O | 0.264% |
| Nn1c(SCC(=O)N2CCN(S(=O)(=O)c3ccccc3)CC2)nnc1-c1cccs1 | -6.28% |
| Cc1ccc(S(=O)(=O)Nc2ccc3c(c2)CC(=O)N([C@@H](C)CO)C[C@@H](C)[C@H](CN(C)Cc2ccc(C(F)(F)F)cc2)O3)cc1 | 35.9% |
| Cc1ccc(C(=O)N2CCSCC2)cc1 | -3.87% |
| CSCCC(NC(N)=O)C(=O)NCC1CCCCC1 (stereo unspecified) | 1.42% |
| Cc1ccc(N2CCN(/N=C/c3sccc3C)CC2)cc1 | 5.86% |

| SMILES | rescue activity (ATP increase) |
| --- | --- |
| Cc1noc(C)c1S(=O)(=O)Nc1ccc2c(c1)C(=O)N([C@H](C)CO)C[C@H](C)[C@H](CN(C)S(=O)(=O)c1cccs1)OCCCC[C@H](C)O2 | -0.171% [at 21 µM] |
| C[C@@H]1CN([C@H](C)CO)C(=O)Cc2cc(NC(=O)Nc3cccc4ccccc34)ccc2O[C@H]1CN(C)Cc1ccc(Cl)c(Cl)c1 | 26.4% [at 21 µM] |
| O=C(C[C@H]1CC[C@@H](NC(=O)c2ccc3c(c2)OCO3)[C@H](CO)O1)NCc1ccc(Oc2ccccc2)cc1 | -3.13% |
| C[C@@H]1CN([C@@H](C)CO)C(=O)Cc2cc(NC(=O)Nc3cccc4ccccc34)ccc2O[C@H]1CN(C)Cc1ccc2c(c1)OCO2 | 8.72% [at 21 µM] |
| COC(=O)c1c(C(=O)OC)c2cc(C)ccn2c1Cl | -25% |
| C[C@@H]1CN([C@@H](C)CO)C(=O)Cc2cc(NS(=O)(=O)c3ccc(F)cc3)ccc2O[C@H]1CN(C)Cc1ccc(Oc2ccccc2)cc1 | 29% |
| C[C@@H]1CN([C@@H](C)CO)C(=O)c2cccc(NS(=O)(=O)c3cccs3)c2O[C@@H]1CN(C)S(=O)(=O)c1ccc(Cl)cc1 | -8.95% |
| COc1cccc(-c2cnc3c(c2)C(=O)N([C@H](C)CO)C[C@H](C)[C@H](CN(C)S(=O)(=O)c2cccs2)O3)c1 | -17.5% |
| COc1ccc(C2CC(=O)c3cnc(N)nc3C2)c(OC)c1 (stereo unspecified) | -0.556% |
| COc1ccc2c(c1OC)C(=O)N(c1ccccn1)C2 | 17.7% |
| CCOc1ccc(OCCOCCOc2c(Cl)cccc2Cl)cc1 | 12.4% |
| COC(=O)c1cn(CC(=O)N2C(C)CCCC2C)c2ccccc12 (stereo unspecified) | 6.27% |
| COc1ccc(S(=O)(=O)Nc2ccc3c(c2)C(=O)N([C@@H](C)CO)C[C@@H](C)[C@H](CN(C)S(=O)(=O)c2ccc(F)cc2)OCCCC[C@H](C)O3)cc1 | -11.1% |
| CCS(=O)(=O)N1CCCC(C(=O)NCCc2ccc(OC)c(OC)c2)C1 (stereo unspecified) | -21.5% |
| O=C(Nc1cccc(Cl)c1)C1CCCN(S(=O)(=O)c2ccc(F)cc2)C1 (stereo unspecified) | 13.5% |
| Cc1ccc(S(=O)(=O)Nc2ccc3c(c2)C(=O)N([C@@H](C)CO)C[C@@H](C)[C@H](CN(C)S(=O)(=O)c2cccs2)O3)cc1 | -0.835% |
| CCOc1ccc(CNn2nnnc2N)cc1 | 16.8% |
| C=CCN(c1ccccc1OC)S(=O)(=O)c1cccc(C(=O)OC2CCOC2=O)c1 (stereo unspecified) | -36.4% |
| CCCNC(=O)N(C)C[C@@H]1Oc2cc(C3=CCCCC3)ccc2S(=O)(=O)N([C@H](C)CO)C[C@@H]1C | 14% |
| Cc1ccc(NC(=O)c2ccccc2N(C)S(C)(=O)=O)cc1C | 3.5% |
| CSc1ccccc1NC(=O)c1ccccc1N(Cc1ccccc1)S(C)(=O)=O | 33.3% |
| C[C@@H]1CCCCO[C@@H](CN(C)C(=O)c2ccccc2)[C@H](C)CN([C@@H](C)CO)C(=O)c2cc(NS(=O)(=O)c3cccs3)ccc2O1 | 19.3% |
| CCOC(=O)c1sc(NC(=O)c2c(C)nn(Cc3ccccc3)c2C)cc1C | -7.04% |
| COc1ccc(CN2[C@@H](CO)[C@@H]3c4ccccc4NC[C@@H]32)cc1 | -4.08% [at 21 µM] |
| COc1ccc(CN2[C@H](CO)[C@@H]3c4ccccc4NC[C@@H]32)cc1 | -13.1% |
| O=C(Nc1ccccc1Cl)N1C[C@@H]2[C@H](c3ccccc31)[C@@H](CO)N2Cc1ccccc1 | -13% |

| SMILES | rescue activity (ATP increase) |
| --- | --- |
| Cc1ccc(S(=O)(=O)Nc2ccc3c(c2)CC(=O)N([C@H](C)CO)C[C@H](C)[C@@H](CN(C)Cc2ccc(C(F)(F)F)cc2)O3)cc1 | 38.9% |
| O=C(NCc1ccco1)c1ccccc1NS(=O)(=O)c1ccc2c(c1)OCCO2 | 26% |
| FC(F)(F)c1nc2nncn2c2c1CCCCC2 | 23.5% |
| CCc1ccc(N2CC(C(=O)NC3=NCCS3)CC2=O)cc1 (stereo unspecified) | -11.8% |
| Cc1ccc(N(CN2CCCC2=O)C(=O)c2ccc(C)c(C)c2)cc1 | 29.9% |
| CC(C)N1C(=O)CCC1C(=O)N1CCC(Cc2ccccc2)CC1 (stereo unspecified) | 19.4% |
| CC(C)CC(NC(=O)C1CCC(C)CC1)C(=O)Nc1cccnc1 (stereo unspecified) | -6.5% |
| COc1ccc(S(=O)(=O)Nc2ccc3c(c2)CC(=O)N([C@H](C)CO)C[C@@H](C)[C@@H](CN(C)Cc2ccc(Cl)c(Cl)c2)O3)cc1 | 36.8% |
| CC(C)NC(=O)Nc1ccc2c(c1)C(=O)N([C@H](C)CO)C[C@@H](C)[C@H](CN(C)C(=O)C1CCCCC1)OCCCC[C@@H](C)O2 | 2.97% |
| C[C@H]1CN([C@@H](C)CO)C(=O)Cc2cc(NS(=O)(=O)c3cn(C)cn3)ccc2O[C@@H]1CN(C)Cc1ccc(Cl)c(Cl)c1 | 12.7% |
| C[C@@H]1CN([C@@H](C)CO)C(=O)Cc2cc(NS(=O)(=O)c3cn(C)cn3)ccc2O[C@H]1CN(C)Cc1ccc(Cl)c(Cl)c1 | 4.02% |
| C[C@@H]1CN([C@@H](C)CO)C(=O)Cc2cc(NS(=O)(=O)c3cn(C)cn3)ccc2O[C@@H]1CN(C)Cc1ccc(Cl)c(Cl)c1 | 18.7% [at 21 µM] |
| C[C@@H]1CN([C@H](C)CO)C(=O)Cc2cc(NS(=O)(=O)c3cn(C)cn3)ccc2O[C@H]1CN(C)Cc1ccc(Cl)c(Cl)c1 | 12.2% [at 21 µM] |
| COc1ccc(CCNC2CCN(C)CC2)cc1OC | 0.107% |
| Cc1[nH]c2ccccc2c(=O)c1SC(F)(F)C(F)C(F)(F)F (stereo unspecified) | -8.66% |
| Cc1ccc(CC2CC(=O)N(CCc3ccc4c(c3)OCO4)C2=O)cc1 (stereo unspecified) | 15.4% |
| COc1ccc(NC(=O)N(C)C[C@H]2Oc3ccc(NC(=O)Cn4cnnn4)cc3C(=O)N([C@H](C)CO)C[C@H]2C)cc1 | 2.03% |
| C[C@@H]1CN([C@H](C)CO)C(=O)Cc2cc(NC(=O)Cc3cn(C)c4ccccc34)ccc2O[C@H]1CN(C)Cc1ccc(C(F)(F)F)cc1 | -17.1% |
| COc1cc2c3c(c1)C1(C(=O)N3C(C)(C)C=C2C)C(C#N)=C(N)Oc2cc(C)oc(=O)c21 (stereo unspecified) | 16% |
| COc1ccc(CCN2C(=O)C3C(C2=O)C2C=CC3C23CC3)cc1OC (stereo unspecified) | -29.4% |
| C[C@@H]1CCCCO[C@@H](CN(C)Cc2ccc(Cl)c(Cl)c2)[C@@H](C)CN([C@H](C)CO)C(=O)c2cc(NC(=O)Cc3ccccc3)ccc2O1 | 18% [at 21 µM] |
| COc1ccc(-n2c(SCC(=O)Nc3ccc4c(c3)OCO4)nc3ccccc3c2=O)cc1 | 45.4% |
| Cc1ccc(CSCC(=O)Nc2ccc3c(c2)OCO3)cc1 | -21.8% |
| C[C@@H]1CN([C@H](C)CO)C(=O)c2cccc(NC(=O)Nc3ccc(F)cc3)c2O[C@H]1CN(C)Cc1ccccc1 | 1.81% |
